# Measured values from PubChem BioAssay (NCI).
# About 83,000 compounds went through this panel and 20% of them were active in at least one assay; those are over-represented in the sample as a whole.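 Step 1: grow cells in 96-well plates. Step 2: add test compound at a single concentration. Step 3: incubate 48 h. Step 4: record percent growth.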 Values without a mark were called inactive. Activity calls are given as the source filed them. Rule for the calls: active = growth percent below 10; inactive = the rest.
# Key:
# Test in all cases: NCI-60 one-dose screen, 48 h (100 = growth as untreated, 0 = no growth, -100 = all killed)
# Settings in all cases: 10 µM unless noted
# DU-145 prostate = tested on: DU-145 prostate
# K-562 leukemia = tested on: K-562 leukemia
# MALME-3M melanoma = tested on: MALME-3M melanoma
# MDA-MB-231 breast = tested on: MDA-MB-231 breast
# RXF 393 renal = tested on: RXF 393 renal
# SF-268 CNS = tested on: SF-268 CNS
# SF-295 CNS = tested on: SF-295 CNS
# SF-539 CNS = tested on: SF-539 CNS
# UACC-257 melanoma = tested on: UACC-257 melanoma
# M14 melanoma = tested on: M14 melanoma
# HCT-15 colon = tested on: HCT-15 colon
# HT29 colon = tested on: HT29 colon
# SNB-75 CNS = tested on: SNB-75 CNS
# SNB-19 CNS = tested on: SNB-19 CNS
# U251 CNS = tested on: U251 CNS
# PC-3 prostate = tested on: PC-3 prostate
# SK-MEL-5 melanoma = tested on: SK-MEL-5 melanoma
# UACC-62 melanoma = tested on: UACC-62 melanoma
# LOX IMVI melanoma = tested on: LOX IMVI melanoma
# SK-MEL-28 melanoma = tested on: SK-MEL-28 melanoma
SMILES,growth (DU-145 prostate),growth (K-562 leukemia),growth (MALME-3M melanoma),growth (MDA-MB-231 breast),growth (RXF 393 renal),growth (SF-268 CNS),growth (SF-295 CNS),growth (SF-539 CNS),growth (UACC-257 melanoma),growth (M14 melanoma),growth (HCT-15 colon),growth (HT29 colon),growth (SNB-75 CNS),growth (SNB-19 CNS),growth (U251 CNS),growth (PC-3 prostate),growth (SK-MEL-5 melanoma),growth (UACC-62 melanoma),growth (LOX IMVI melanoma),growth (SK-MEL-28 melanoma)
CCN1C(=O)N(CC)C2Nn3c(s/c(=C\c4ccc(Cl)cc4Cl)c3=O)=NC21 (stereo not given),24.2%,11.4%,75.6%,27.3%,43%,64.6%,26.5%,13.1%,83.9%,26%,22.4%,79.3%,42.6%,48.6%,26.3%,33.6%,24.5%,41.1%,42.9%,45.2%
C=C(C)[C@@H]1CC[C@]2(C(=O)NC3CCCCC3)CC[C@]3(C)[C@H](CC[C@@H]4[C@@]5(C)CCC(=O)C(C)(C)[C@@H]5CC[C@]43C)[C@@H]12,104%,84.2%,84.2%,87.4%,98.3%,94.3%,97.8%,96.1%,94.2%,97.7%,97.1%,85.7%,85.6%,84.2%,84.9%,60.1%,95.9%,76.9%,92.2%,97.1%
CCCCCCCOc1c(OC)cc(C2CC(=O)Nc3c2c(C)nn3-c2nc3ccccc3[nH]2)cc1OC (stereo not given),29.6%,21%,-51.5% (active),-66.3% (active),-40.1% (active),-9.44% (active),-57.4% (active),-88.5% (active),10.1%,4.61% (active),0.5% (active),-2.41% (active),-31.5% (active),16.1%,-58.2% (active),12%,-83.7% (active),-49.2% (active),-89.2% (active),-9.72% (active)
NC(N)=Nc1nc2ccccc2n2c1nc1ccccc12,33.3%,17.9%,35.6%,53.2%,35%,28.5%,24.2%,50.3%,60.3%,42.6%,25.9%,18.2%,43.7%,38.8%,27.8%,48.5%,58.6%,40.7%,20.6%,82.3%
COc1cc(/C=C2\C(=O)ON=C2C)cc(OC)c1OC,108%,95%,102%,98.3%,114%,95.7%,100%,94.7%,103%,96%,102%,103%,80.4%,95.6%,100%,97.3%,101%,97%,96.2%,103%
COc1cccc(Nc2nccc(Nc3ccc4[nH]ncc4c3)n2)c1,-59.1% (active),-9.77% (active),-48.7% (active),15%,18.4%,26.3%,16.2%,13.9%,11.2%,-74.2% (active),-26.6% (active),-58.3% (active),30.3%,24.1%,-93.7% (active),-81.2% (active),-83.6% (active),-56.7% (active),-66.9% (active),-42.6% (active)
CCc1ccccc1NC(=O)/C(C#N)=C/c1ccc(OC)cc1,100%,99.5%,104%,105%,126%,93.8%,91.9%,108%,108%,99.1%,101%,100%,99.3%,111%,106%,81.1%,96.3%,81.6%,102%,92.9%
COc1cccc(C(=O)NCCNc2cc(-c3cn(-c4ccccc4)nc3-c3cccc(OC)c3)ccn2)c1,64%,32.4%,81%,62.1%,74.2%,68.9%,58.3%,87.3%,46.9%,51.3%,41.8%,22.6%,74.5%,78%,48.4%,25.4%,39.3%,55.1%,62.1%,80.2%
